Reference: PubChem BioAssay AID618 (Sanford-Burnham Center for Chemical Genomics, 2007)
The campaign covered roughly 87,000 compounds. About 540 (0.62%) were called active. The rule behind the calls is not given here. The sample as a whole holds a higher share of actives than the screen did. Entries with a potency or affinity are not part of this list.

Test: MT1-MMP gene expression reporter suppression – cell-based, luciferase reporter, luminescence (AID 618);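 note: actives suppress MT1-MMP promoter-driven transcription so potencies describe inhibitors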
Conditions: MT1-MMP promoter luciferase reporter cells

SMILES | outcome
CCOc1nc(C)ccc1-c1noc(-c2ccco2)n1 | inactive
c1ccc(-c2n[nH]c(-c3ccccn3)n2)cc1 | inactive
Cc1nc2ccccc2nc1N1CCC(C)CC1 | inactive
Cn1c(-c2ccco2)nc2cc3ccccc3cc21 | active
OC(CCCCN1CCCCC1)c1ccccc1 (stereo not drawn) | inactive
CCCCOC(=O)C(C)Nc1n[nH]c(=S)[nH]c1=O (stereo not drawn) | inactive
O=C(OCc1ccccn1)c1ccc(COc2ccccc2Cl)o1 | inactive
COc1ccc2cc(C#N)c(SCC(=O)N3CCCC3)nc2c1 | inactive
COC(=O)c1ccc(OC)c(CSc2nnc(-c3ccc(C(C)(C)C)cc3)o2)c1 | inactive
CC1=CC(=O)C=C(C)C1=NOS(=O)(=O)c1ccccc1 | active
CC(C)N=Cc1c(O)[nH]c2ccccc12 | inactive
Cc1cc(/C=c2/sc3nc4ccccc4n3c2=O)c(C)n1-c1ccccn1 | active
CCOc1cc(-c2noc(N)c2C(=O)OC)cc(OCC)c1OCC | inactive
CC1CCc2nc(NC(=O)c3ccco3)sc2C1 (stereo not drawn) | active
Cc1ccc(C)c(Cn2nnc3c(=O)[nH]c(C4CCN(C(=O)c5cccs5)CC4)nc32)c1 | inactive
O=C(Nc1nc(-c2ccc3c(c2)OCO3)cs1)C1COc2ccccc2O1 (stereo not drawn) | inactive
O=C(N/N=C/C=C/c1ccccc1)c1ccccc1Br | inactive
Cc1cc(C)c(S(=O)(=O)N2CCCCC2)c(C)c1-n1ncnn1 | inactive
COCCOC(=O)c1[nH]c2c(c1C)C(=O)CC(c1ccc(N(C)C)cc1)C2 (stereo not drawn) | inactive
COc1cccc(C(=O)Cn2c(=N)n(C)c3ccccc32)c1 | active
O=C(Oc1ccnc2cc(Cl)ccc12)N1CCOCC1 | inactive
O=C1CC(C(=O)Nc2cccc3ccccc23)C2(CCCC2)O1 (stereo not drawn) | inactive
O=C(NCCN1CCOCC1)c1ccc2ccccc2n1 | inactive
CC(C)CC(=O)Nc1ccc(-c2cn3ccsc3n2)cc1 | inactive

SMILES | outcome
CCCSc1nnc(Sc2nnnn2-c2ccccc2)s1 | inactive
CCOC(=O)c1cc(-c2ccccc2)n(CC(=O)N2CCCC2)c1C | inactive
Cn1c(=O)c2c(nc(NCCc3ccccc3)n2Cc2ccc(F)cc2)n(C)c1=O | inactive
CCCn1c(=O)c2ccccc2n2c(SCC(=O)c3cc(C)n(CCOC)c3C)nnc12 | inactive
CCOC(=O)c1c(C)sc2c1N(C(=O)CCl)c1cc(Cl)ccc1S2 | active
O=C(NCCCN1CCOCC1)c1ccccc1 | inactive
Cc1cccc(-n2ncc3c(NC(C)C)ncnc32)c1 | inactive
CCOC(=O)C(NS(=O)(=O)c1ccc(Br)cc1)C(C)C (stereo not drawn) | inactive
CC(C)CNC(=O)CSc1ccc(Cl)cc1 | inactive
CC(C)CCn1c(N)c(S(=O)(=O)c2cccs2)c2nc3ccccc3nc21 | active
c1ccc(-c2ccc(-c3nc(-c4cccnc4)no3)cc2)cc1 | inactive
CCCS(=O)(=O)c1nnnn1-c1cccc(OC)c1 | active
CSCC[C@H](NC(=O)CCn1nnc2ccccc2c1=O)C(=O)O | inactive
O=c1[nH]c(=O)n([C@H]2C[C@H](O)[C@@H](CO)O2)cc1F | active
CC(C)Oc1ccccc1C1CC(=O)Nc2cc3c(cc21)OCCO3 (stereo not drawn) | inactive
Cc1nn2c(C(F)(F)F)cc(-c3ccc(Cl)cc3)nc2c1C(=O)N1CCOCC1 | inactive
COc1ccc(CNc2nc3ccccc3n2CCN2CCOCC2)cc1 | inactive
Cc1ccc(C(=O)Nc2cc(Cl)ccc2N2CCCCC2)s1 | inactive
COc1cc(OC)cc(-c2nc3cc(C)ccc3o2)c1 | inactive
O=C1c2ccccc2NC(c2ccc(Cl)cc2Cl)N1Cc1ccccc1 (stereo not drawn) | inactive
CCOC(=O)c1[nH]c(C)c(C(=O)Nc2ccc(C)c(Cl)c2)c1C | inactive
COc1ccc(C2=Nn3c(nnc3-c3ccccc3)SC2)cc1OC | inactive
CCCCn1nnc(NC(=O)c2ccc(-c3ccccc3)cc2)n1 | inactive
CC1=CC(C)(C)Nc2ccc(OC(=O)c3cccnc3)cc21 | inactive

SMILES | outcome
Cc1nnc(SCC(=O)Nc2sc3c(c2C#N)CCCC3)[nH]c1=O | inactive
COc1ccc(-c2nc3c(n2O)CCCC3=O)cc1OC | inactive
Cc1nnc(NC2=NCCCCC2)o1 | inactive
CCOC(=O)c1cnc(C(C)(C)C)[nH]c1=O | inactive
Cc1nc2nc(-c3ccccc3)cn2nc1C | inactive
CC(=O)Nc1ccc(NC(=O)c2ccccc2C)cc1 | inactive
CCN(CC)C(=O)N1CCn2c(nc3ccccc32)C1 | inactive
C=CCn1c(C)cc(C(=O)CSc2nc3ccccc3c(=O)[nH]2)c1C | inactive
COC(=O)c1ccc2c(c1)C(C)(C)C(/C=C/c1ccc(OC)c(OC)c1OC)=[N+]2C | active
COc1ncnc2sc(-c3ccccc3)cc12 | inactive
Cc1cc(NC(=O)CS(=O)(=O)c2cn(Cc3ccc(F)cc3)c3ccccc23)no1 | inactive
COc1ccc(C(=O)Nn2c(SCC(=O)c3ccc(Cl)cc3)nc3ccccc3c2=O)cc1 | inactive
O=C(Cn1ncc2c(=O)oc3ccccc3c21)NCCN1CCN(c2ccccc2F)CC1 | inactive
O=C(NCc1cccs1)c1cc(-c2cccc(Cl)c2)on1 | inactive
O=C(CN1CCN(c2ccccc2)CC1)Nc1ccccc1C(F)(F)F | inactive
CCn1cc(C(=O)N2CCCC2)c(=O)c2cc(S(=O)(=O)N(C)C)ccc21 | inactive
NC(=O)c1ccccc1N/C=C/C(=O)c1ccc(F)cc1 | inactive
COC(=O)[C@@H]1C[C@H]2CC[C@H](O)C[C@H]2N1Cc1ccc(-c2ccccc2)cc1 | active
O=C(NCCCCCNC(=O)c1ccco1)c1ccco1 | inactive
CCc1ccc2oc(-c3cc(N=Cc4cccc(OC)c4O)ccc3O)nc2c1 | active
CCOC(=O)c1c(NC(=O)CN(C)C)sc(C(=O)N(CC)CC)c1C | inactive
CCn1cnc2c1c(=O)n(Cc1csc(-c3ccccc3)n1)c(=O)n2Cc1ccccc1 | inactive
Cc1ccc(NC2=NCCC2)cc1Cl | inactive
CCOC(=O)C(C)Oc1cccc2c(=O)n(CC(=O)NCc3ccco3)ccc12 (stereo not drawn) | active

SMILES | outcome
CN1CCN(CCCN2c3ccccc3Sc3ccc(C(F)(F)F)cc32)CC1 | inactive
COc1ccc2c(c1)CC/C(=C\Nc1ccc3c(c1)OCO3)C2=O | inactive
CSCC[C@H](NC(=O)OC(C)(C)C)c1nnc(SCC(N)=O)o1 | inactive
COc1ccc(Cn2nnnc2C(c2ccc(N(C)C)cc2)N2CCC(C)CC2)cc1 (stereo not drawn) | inactive
CCc1cccc(CC)c1NC(=O)CN1CC(C)SC1=NC1CCCCC1 (stereo not drawn) | inactive
O=C(NC1CCN(C(=O)N2c3ccccc3Sc3ccccc32)CC1)c1ccco1 | inactive
CCOC(=O)CSc1nc(C)c2ccc(C)cc2n1 | inactive
Cc1[nH]nc2c1C(C(C)C)C(C#N)=C(N)O2 (stereo not drawn) | inactive
Cc1cc(OCC(=O)N2CCc3ccccc3C2)c2c(-c3ccccc3)cc(=O)oc2c1 | inactive
CCOC(=O)C(N)CSC1CC(=O)N(c2ccc(C(=O)OC)cc2)C1=O (stereo not drawn) | inactive
Cc1c(C(=O)OC(C)CCN(C)C)oc2ccccc12 (stereo not drawn) | inactive
Cn1c(NC(=O)CC(C)(C)C)cc(=O)n(C)c1=O | inactive
O=C(Nc1ccc(F)cc1)c1ccccc1 | inactive
Clc1ccccc1CSc1nnc(Cn2cnc3ccccc32)n1-c1ccccc1 | inactive
O=C1CCCCCN1C(=O)c1ccc(C(=O)N2CCCCCC2=O)cc1 | inactive
COCCn1c(N)c(S(=O)(=O)c2cccs2)c2nc3ccccc3nc21 | inactive
Cc1nn(-c2ccccc2)c2c1C1(C(=O)N(C(C)C)c3ccccc31)C(C#N)=C(N)O2 (stereo not drawn) | inactive
O=C(Oc1ccc2ccccc2c1)c1ccco1 | inactive
Cc1cccc(NC(=O)COC(=O)CNC(=O)C2CCCCC2)c1 | inactive
Cc1cc(OC(=O)c2ccco2)c2c(C)cc(=O)oc2c1 | inactive
O=C1CCCC/C1=C/Nc1ccc2c(c1)OCO2 | inactive
c1ccc(C2C3=C(CCCC3)Nc3ncnn32)cc1 (stereo not drawn) | inactive
CN(C)c1ccc(C(=O)c2ccccc2)cc1 | inactive
CCCCOC(=O)c1ccc(NC(=O)CSc2nncn2C)cc1 | active

SMILES | outcome
Cc1cc(C(=O)CSc2nc3ccc(Cl)cc3[nH]2)c(C)n1CC1CCCO1 (stereo not drawn) | inactive
COC(=O)CSc1nc(-c2ccc(F)cc2)cc(C(F)(F)F)n1 | inactive
CC1C2CC(CC1(C)C)N(C(=O)Nc1ccc3nccnc3c1)C2 (stereo not drawn) | inactive
Fc1ccc(-c2nnc(-c3ccc(Cl)cc3)o2)cc1 | inactive
O=C(NCC(c1cccs1)N1CCOCC1)c1ccc(Cl)s1 (stereo not drawn) | active
CCN(CC)c1ccc2cc(-c3nnc(-c4ccccc4)o3)c(=O)oc2c1 | inactive
CCCN=Cc1c(CCC)[nH]n(-c2nc3ccccc3s2)c1=O | inactive
COc1ccc(-c2noc(CCC(=O)O)n2)cc1 | inactive
Cc1nn2c(-c3ccc(Cl)cc3)nnc2s1 | inactive
O=C1CC(=C2c3ccccc3-c3ccccc32)C(=O)N1CCN1CCN(c2ccccc2)CC1 | inactive
COc1ccc(C)cc1S(=O)(=O)N1CCC(C(=O)NCCC2=CCCCC2)CC1 | inactive
Cc1ccc(OCC(=O)Nc2ccc(N3CCOCC3)cc2)cc1 | inactive
CS(=O)(=O)N(CC(=O)NCCSC1CCCCC1)c1ccc2c(c1)OCO2 | inactive
CCCOc1ccc(-c2nnc(-c3ccncc3)o2)cc1 | inactive
COc1ccc(-c2cc3nc4n(c(=O)c3s2)CCC4)cc1 | active
CCOC(=O)C1CCCn2c1nc1sc3c(c1c2=O)CCCC3 (stereo not drawn) | inactive
CC(Oc1ccc(C(=O)NCCc2ccccc2)cc1)C(=O)O (stereo not drawn) | inactive
CC1(C)CC(=O)C2=C(C1)OC1=C(C(=O)CC(C)(C)C1)C2c1ccc(O)cc1O | active
O=C(CSc1nnc(Cc2cccs2)n1Cc1ccco1)Nc1ccc(Cl)cc1Cl | inactive
Cc1ccc(-n2nc3c(c2NC(=O)c2c(-c4ccccc4Cl)noc2C)CS(=O)(=O)C3)c(C)c1 | inactive
O=C(CCN1C(=O)c2ccccc2C1=O)Nc1ccccn1 | inactive
COc1cc(NC(=O)CN(c2ccc(C)cc2)S(=O)(=O)c2c(C)nn(C)c2C)cc(OC)c1 | inactive
